This is an account of results in PubChem BioAssay (NCI).

The panel holds about 79,000 compounds, 15% with a hit somewhere; the sample as a whole holds those more often. Unmarked numbers belong to inactive results. Active and inactive are the calls of the source. Rule as the data show it: active = growth inhibition above about 70%; inactive = the rest.

Assay [1] is described as follows: NCI Yeast Anticancer Drug Screen. Data for the rad50 strain (AID 155).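 Also: 0% = growth of vehicle-only cultures of the same strain.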 The following applies: S. cerevisiae rad50 strain growth inhibition; at 50.0 µM; stronger effect = higher value. In outline: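 Growth of the mutant yeast was measured after compound exposure and referenced to vehicle-treated cultures.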
The nature of assay [2]: NCI Yeast Anticancer Drug Screen. Data for the mec2-1 strain (AID 157). To be noted: S. cerevisiae mec2-1 strain, at 50.0 µM, stronger effect = higher value. Summed up:
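Vehicle-treated cultures served as reference for growth inhibition of compound-exposed mec2-1 yeast.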

Assay [3] is described as follows: NCI Yeast Anticancer Drug Screen. Data for the sgs1 mgt1 strain (AID 161).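 Also: 0% = growth of cultures given vehicle only.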 To be noted: S. cerevisiae sgs1 mgt1 strain, at 50.0 µM, stronger effect = higher value. In outline:
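Genetically altered yeast, compound exposure, growth inhibition relative to vehicle.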

The nature of assay [4]: NCI Yeast Anticancer Drug Screen. Data for the cln2 rad14 strain (AID 165).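 Also: 0% = growth equal to vehicle treated cultures.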 The following applies: S. cerevisiae cln2 rad14 strain, at 50.0 µM, stronger effect = higher value. In outline:
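Each compound was tested on cln2 rad14 yeast. Inhibition of growth was calculated against vehicle-exposed controls.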

A short description of assay [5]: NCI Yeast Anticancer Drug Screen. Data for the bub3 strain (AID 167). To be noted: S. cerevisiae bub3 mutant strain, at 50.0 µM, stronger effect = higher value. Summed up: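 Whole-cell yeast assay. The mutant strain was incubated with compounds, and growth inhibition was determined by comparison with vehicle-treated cells.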
A short description of assay [6]: NCI Yeast Anticancer Drug Screen. Data for the mlh1 rad18 strain (AID 175). To be noted: S. cerevisiae mlh1 rad18 strain growth inhibition; at 50.0 µM; stronger effect = higher value. In outline: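 Vehicle-treated cultures served as the reference for growth inhibition in a yeast strain carrying DNA damage repair alterations exposed to each compound.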

As to `CCOC(CN(Cc1ccccc1)CC(OCC)OCC)OCC`, the growth inhibition is 12.7% in assay [1]; 8.15% in assay [2]; 12.9% in assay [3]; 5.85% in assay [4]; 9.8% in assay [5]; -4% in assay [6].

On to `O=C(COc1ccccc1Cl)N1N=C(c2ccc(Cl)cc2)CC1(O)c1ccccc1` (stereo not given), for which the growth inhibition in assay [1] is -17.9%; in assay [2], -7.2%; in assay [3], -43.2%; in assay [4] it was -0.85%; in assay [5], -25.8%; in assay [6], -16.9%.

`COc1ccc(-c2cc(-c3ccccc3)nc(-c3cccc([N+](=O)[O-])c3)c2)cc1`: the growth inhibition in assay [1] is -1.6%; in assay [2] it was -4.4%; in assay [3], 11.4%; in assay [4], -3.75%; in assay [5] it was 21.2%; in assay [6], 18.4%.

Take `COC(=O)CCCC(Sc1ccccc1)C(=O)OC` (stereo not given): the growth inhibition in assay [1] is 3.7%; in assay [2], 0.6%; in assay [3] it was 15.7%; in assay [4], -7.4%; in assay [5], 7.85%; in assay [6], 6.75%.

For the compound `CSCCC(NC(c1ccccc1)c1ccccc1)[P+](=O)O` (stereo not given), the growth inhibition in assay [1] was -53.4%; in assay [2], -44.8%; in assay [3], -37.5%; in assay [4] it was -5.15%; in assay [5], -3.65%; in assay [6], -40.1%.

As to `CC1OC(OC2C(OC(=O)[C@@H]3CC(C)(C)C[C@@H]4C5=CC[C@@H]6[C@@]7(C)C[C@H](O)[C@H](OC8OC(CO)C(O)C(O)C8O)[C@@](C)(CO)C7[C@H](O)C[C@@]6(C)[C@]5(C)C[C@@H](O)[C@H]43)OCC(O)C2O)C(O)C(O)C1O` (stereo not given in full), the growth inhibition is -23.9% in assay [1]; -21.6% in assay [2]; -9.35% in assay [3]; 13.2% in assay [4]; 1% in assay [5]; -49.7% in assay [6].

Turning to `O=C(OC1CCCC1)c1ccccc1`, the growth inhibition in assay [1] is 5.3%; in assay [2], 9.9%; in assay [3], -26.1%; in assay [4], -29.1%; in assay [5], -10.2%; in assay [6], -2.2%.

`c1ccc(CN2CCCCC(Sc3ccccc3)CC2)cc1` (stereo not given): the growth inhibition is 90.2% (active) in assay [1]; 93.8% (active) in assay [2]; 92.2% (active) in assay [3]; 90.5% (active) in assay [4]; 89.7% (active) in assay [5]; 90.9% (active) in assay [6].

Regarding `C[C@H](CCC(=O)NCCS(=O)(=O)O)[C@H]1CC[C@H]2[C@@H]3CC[C@@H]4C[C@H](O)CC[C@]4(C)[C@H]3CC[C@]12C`, the growth inhibition was 2.9% in assay [1]; -21.1% in assay [2]; 5.65% in assay [3]; -9.3% in assay [4]; -5.55% in assay [5]; 14.8% in assay [6].

On to `CC(C)C1C(O)C23CCC4C(C)(CO)CCCC4(C)C2CC13` (stereo not given), for which the growth inhibition was -7.15% in assay [1]; -6.85% in assay [2]; -22.6% in assay [3]; -15.4% in assay [4]; -24.1% in assay [5]; -8.75% in assay [6].

In the case of `N#CC(c1ccc(O)cc1)N1CCN(C(C#N)c2ccc(O)cc2)CC1` (stereo not given), the growth inhibition in assay [1] is -1.5%; in assay [2], 1%; in assay [3], -33.2%; in assay [4], -26.8%; in assay [5] it was -25.2%; in assay [6] it was -43.4%.

Take `C/C=C/CS(=O)(=O)Cc1ccccc1`: the growth inhibition was 1.85% in assay [1]; -11.8% in assay [2]; -5.95% in assay [3]; -3.95% in assay [4]; -4.3% in assay [5]; -14.9% in assay [6].

With `Nc1ccc(OCC(O)CN2CCN(c3ccccc3)CC2)cc1` (stereo not given), the growth inhibition in assay [1] was 7.45%; in assay [2] it was 4.15%; in assay [3] it was 6.65%; in assay [4], -3.85%; in assay [5], 10.6%; in assay [6], 4.1%.

`O=C(N1CCOCC1)C12OC3CC(CC(C3)O1)O2`: the growth inhibition is 8.5% in assay [1]; 1.95% in assay [2]; 3.45% in assay [3]; 11.2% in assay [4]; 17.6% in assay [5]; 4.65% in assay [6].

Turning to `CCCCCCCCOC(=O)C(C)OC(C)=O` (stereo not given), the growth inhibition in assay [1] is 17.2%; in assay [2], 2.05%; in assay [3] it was 2.3%; in assay [4], 13.8%; in assay [5], 12.3%; in assay [6] it was 12.1%.

Consider `Cc1ccc(S(=O)(=O)CCCCS(=O)(=O)c2ccc(C)cc2)cc1`, for which the growth inhibition is 1.8% in assay [1]; 4.35% in assay [2]; -7.1% in assay [3]; -62.4% in assay [4]; -27.2% in assay [5]; 2.3% in assay [6].

Consider `OCc1c(CO)c2cccn2c2c1cnn2-c1ccccc1`, for which the growth inhibition was 11.3% in assay [1]; 1.45% in assay [2]; 23.9% in assay [3]; -64.9% in assay [4]; -8.2% in assay [5]; 11.2% in assay [6].

`CC1(C)[C@@H]2C[C@H]1[C@@H](Cc1cccc(C[C@H]3c4cc(-c5ccccn5)ncc4[C@H]4C[C@@H]3C4(C)C)c1)c1cc(-c3ccccn3)ncc12`: the growth inhibition is 45.4% in assay [1]; 28.2% in assay [2]; 45.4% in assay [3]; 16.8% in assay [4]; 45.9% in assay [5]; 45.4% in assay [6].

For the compound `N#CC1=C(O)/C(=C\c2ccc(Cl)cc2)N=C1N`, the growth inhibition in assay [1] was -28.3%; in assay [2] it was -14.3%; in assay [3], -7.8%; in assay [4], -13.9%; in assay [5] it was -6.2%; in assay [6] it was -3.35%.

Turning to `C/C(=N\Nc1ccc([N+](=O)[O-])cn1)c1ccccn1`, the growth inhibition is 31.2% in assay [1]; -10.2% in assay [2]; 25.4% in assay [3]; 5.6% in assay [4]; 12.2% in assay [5]; -1.3% in assay [6].
